Drawing on PubChem BioAssay (NCI), this text covers growth for eight compounds.

Test systems include DU-145 prostate; K-562 leukemia; MALME-3M melanoma; MDA-MB-231 breast; RXF 393 renal; SF-268 CNS; SF-295 CNS; SF-539 CNS; UACC-257 melanoma; M14 melanoma; HCT-15 colon; HT29 colon; SNB-75 CNS; SNB-19 CNS; U251 CNS; PC-3 prostate; SK-MEL-5 melanoma; UACC-62 melanoma; LOX IMVI melanoma; SK-MEL-28 melanoma.
Holding throughout (assay): NCI-60 one-dose screen, 48 h (100 = growth as untreated, 0 = no growth, -100 = all killed)
Common to all, as to details: 10 µM unless noted

Compounds without any hit were thinned out: in the full panel of roughly 83,000, 20% have a hit.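 Interpretation: 100, growth as untreated; towards 0, rising growth inhibition; 0, no net growth; 0 to -100, cell death. Compounds scoring below 10 were considered active.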 A number with no mark means an inactive call. Active and inactive are the calls of the source.

Regarding `COC(=O)CSC1=C(C)C(=O)C(OC)=C(OC)C1=O`, the growth with DU-145 prostate was 103%; with K-562 leukemia, 13.6%; with MALME-3M melanoma it was 89.9%; in the assay on MDA-MB-231 breast, 85.4%; in the assay on RXF 393 renal, 105%; in the assay on SF-268 CNS it was 100%. Also, the growth is 106% with SF-295 CNS; 98.1% in the assay on SF-539 CNS; 78.1% in the assay on UACC-257 melanoma; 91.1% in the assay with M14 melanoma; 86.3% in the assay on HCT-15 colon; 103% in the assay with HT29 colon. Besides, the growth in the assay on SNB-75 CNS was 66.6%; in the assay on SNB-19 CNS, 90.3%; in the assay on U251 CNS, 98.1%; with PC-3 prostate, 76.9%; with SK-MEL-5 melanoma, 86.4%; in the assay with UACC-62 melanoma, 70.5%. The growth with LOX IMVI melanoma is 83.3%; with SK-MEL-28 melanoma it was 104%.
Consider `Oc1ccc(Cl)c(Nc2ncnc3c2cnn3CC(Cl)c2ccc(Br)cc2)c1` (stereo not given), for which the growth in the assay with DU-145 prostate was 50.8%; in the assay on K-562 leukemia, 1.88% (active); in the assay on MALME-3M melanoma, 57.4%; with MDA-MB-231 breast, 26.4%; with RXF 393 renal it was -8.51% (active); in the assay with SF-268 CNS, 26.7%. Further, the growth in the assay on SF-295 CNS is 60.3%; in the assay with SF-539 CNS, 29.1%; with UACC-257 melanoma, 80.1%; with M14 melanoma, 65.4%; with HCT-15 colon, 37.9%; with HT29 colon it was 57.2%. The growth in the assay on SNB-75 CNS is 3.71% (active); in the assay on SNB-19 CNS it was 57.4%; with U251 CNS it was 53.5%; with PC-3 prostate it was 44.5%; in the assay on SK-MEL-5 melanoma, 48.8%; in the assay with UACC-62 melanoma, 55.6%. In addition, the growth with LOX IMVI melanoma was 0.654% (active); in the assay with SK-MEL-28 melanoma, 78.4%.
With `Nc1nnc(CS(=O)(=O)c2ccccc2)s1`, the growth is 113% with DU-145 prostate; 98.9% with K-562 leukemia; 94.1% in the assay with MALME-3M melanoma; 102% with MDA-MB-231 breast; 172% in the assay with RXF 393 renal; 105% in the assay with SF-268 CNS. Also, the growth with SF-295 CNS is 99.2%; in the assay with SF-539 CNS it was 101%; with UACC-257 melanoma, 97.1%; in the assay with M14 melanoma, 97.3%; with HCT-15 colon, 99.9%; with HT29 colon it was 94.6%. In addition, the growth was 102% with SNB-75 CNS; 103% with SNB-19 CNS; 95.6% in the assay with U251 CNS; 93% with PC-3 prostate; 131% in the assay with SK-MEL-5 melanoma; 91% with UACC-62 melanoma. For the same compound, the growth in the assay on LOX IMVI melanoma is 84.6%; in the assay with SK-MEL-28 melanoma it was 112%.
As for `COc1c(B(O)O)cccc1-c1nc2ccc3cn[nH]c3c2c2c1CCCC2`, the growth was 69.1% in the assay on DU-145 prostate; 74.7% in the assay with K-562 leukemia; 87% with MALME-3M melanoma; 25.3% with MDA-MB-231 breast; -30.3% (active) in the assay with RXF 393 renal; 50.3% in the assay on SF-268 CNS. Moreover, the growth in the assay on SF-295 CNS is 70%; with SF-539 CNS it was 9.76% (active); in the assay with UACC-257 melanoma, 83.9%; with M14 melanoma it was 88.4%; with HCT-15 colon it was 54.9%; in the assay with HT29 colon, 85.8%. Also, the growth in the assay on SNB-75 CNS was -17.7% (active); with SNB-19 CNS, 54.9%; in the assay on U251 CNS it was 48.1%; in the assay with PC-3 prostate it was 60%; in the assay on SK-MEL-5 melanoma it was 53.4%; with UACC-62 melanoma, 52.1%. Moreover, the growth with LOX IMVI melanoma is 41.3%; in the assay with SK-MEL-28 melanoma, 86.6%.
Consider `COc1ccc(-c2nc3ccccc3n2CC(=O)N=Nc2c(O)[nH]c3ccc(Br)cc23)cc1`, for which the growth was 33.7% in the assay with DU-145 prostate; 35.3% with K-562 leukemia; 79.3% in the assay on MALME-3M melanoma; 57.5% in the assay on MDA-MB-231 breast; 64.3% with RXF 393 renal; 96% in the assay with SF-268 CNS. Moreover, the growth was 81.1% in the assay with SF-295 CNS; 87.9% in the assay with SF-539 CNS; 120% in the assay on UACC-257 melanoma; 77.4% in the assay on M14 melanoma; 58.1% in the assay with HCT-15 colon; 45.4% in the assay with HT29 colon. For the same compound, the growth was 66.8% in the assay on SNB-75 CNS; 89.3% in the assay with SNB-19 CNS; 105% with U251 CNS; 76.7% with PC-3 prostate; 67.4% with SK-MEL-5 melanoma; 72.1% with UACC-62 melanoma. Further, the growth in the assay with LOX IMVI melanoma is 74.4%; in the assay on SK-MEL-28 melanoma, 97.8%.
Consider `O=C(NNC(=S)NCCc1ccccc1)c1ccc(OCc2nc3ccc(Cl)cc3[nH]2)cc1`, for which the growth with DU-145 prostate was 79.4%; in the assay with K-562 leukemia it was 29.6%; in the assay on MALME-3M melanoma, 65.5%; in the assay on MDA-MB-231 breast it was 95.5%; with RXF 393 renal it was 93%; in the assay with SF-268 CNS, 70.4%. Further, the growth in the assay with SF-295 CNS was 61.4%; in the assay with SF-539 CNS it was 84.3%; in the assay with UACC-257 melanoma, 79.9%; in the assay with M14 melanoma, 93.9%; in the assay on HCT-15 colon, 66.9%; in the assay with HT29 colon it was 100%. For the same compound, the growth was 128% in the assay with SNB-75 CNS; 75.6% in the assay on SNB-19 CNS; 88.2% in the assay with U251 CNS; 67.1% in the assay with PC-3 prostate; 41.6% in the assay with SK-MEL-5 melanoma; 63.3% in the assay with UACC-62 melanoma. Also, the growth was 80.4% in the assay with LOX IMVI melanoma and 101% in the assay with SK-MEL-28 melanoma.
In the case of `O=C1Nc2ccc(F)cc2/C1=C/C(=O)c1cc2ccccc2oc1=O`, the growth was 111% in the assay on DU-145 prostate; 33.9% with K-562 leukemia; 71.2% in the assay with MALME-3M melanoma; 91.8% with MDA-MB-231 breast; 83.4% in the assay with RXF 393 renal; 106% in the assay with SF-268 CNS. The growth in the assay on SF-295 CNS is 108%; in the assay on SF-539 CNS it was 105%; in the assay on UACC-257 melanoma it was 96.3%; with M14 melanoma, 89.1%; in the assay with HCT-15 colon, 62.7%; with HT29 colon, 115%. Also, the growth in the assay on SNB-75 CNS is 91.1%; with SNB-19 CNS, 100%; in the assay on U251 CNS, 104%; in the assay with PC-3 prostate, 93.7%; in the assay on SK-MEL-5 melanoma, 102%; in the assay on UACC-62 melanoma, 82.2%. The growth with LOX IMVI melanoma is 80.4%; in the assay on SK-MEL-28 melanoma, 117%.
On to `CNS(=O)(=O)N1CCc2c(Br)c3c(c(OC)c2C1CCc1ccccc1)OCO3` (stereo not given), for which the growth with DU-145 prostate is 12.1%; in the assay on K-562 leukemia, 13.1%; with MALME-3M melanoma, -65% (active); in the assay with MDA-MB-231 breast, -62.8% (active); with RXF 393 renal, -59.7% (active); in the assay with SF-268 CNS it was -12% (active). In addition, the growth in the assay on SF-295 CNS was -75.3% (active); in the assay with SF-539 CNS it was -86.5% (active); in the assay with UACC-257 melanoma, -24.5% (active); in the assay with M14 melanoma it was -9.58% (active); in the assay on HCT-15 colon it was 2.11% (active); in the assay on HT29 colon, -25.4% (active). The growth in the assay on SNB-75 CNS is -38.4% (active); with SNB-19 CNS, 4.35% (active); with U251 CNS it was -63.6% (active); in the assay with PC-3 prostate, 4.03% (active); in the assay with SK-MEL-5 melanoma, -100% (active); with UACC-62 melanoma it was -78.7% (active). Moreover, the growth in the assay on LOX IMVI melanoma is -95.1% (active); in the assay on SK-MEL-28 melanoma, -77.9% (active).
